Compounds with a hit are over-represented: about 0.43% of the library has one in this group of screens.
aGal spleen mod: alpha-galactosidase A (human) modulation. P06280. human spleen homogenate, 4MU-alpha-Gal fluorescence, 40 min. Potency, µM (doses to about 80 µM), for inactives: at the highest dose activity change, negative = inhibition, hits mostly inhibitors. 240,000 compounds, 0.008% hits;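 note: potency is the fitted concentration of half-maximal effect; 0% = enzyme with vehicle and -100% = no enzyme basal signal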
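Fluorogenic readout (Ex 365/Em 440 nm) of 4-methylumbelliferone released from 1 mM 4-MU-alpha-galactoside by spleen homogenate, 40 min at 37C, pH 5.0. Data normalized to no-enzyme and enzyme controls; Hill-equation AC50 from compound titrations.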
aGlu spleen mod: lysosomal alpha-glucosidase (human) modulation. human spleen homogenate, 4-MU-alpha-glucoside fluorescence. Potency, µM (titrated, usually from 79.9 µM), without a hit: at the highest dose activity change, negative = inhibition, most hits filed as inhibitors. AID 2112. 240,000 compounds, 0.006% hits;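 note: potency is the fitted concentration of half-maximal effect; 0% = enzyme with vehicle and -100% = no enzyme basal signal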
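Human spleen homogenate (1 ug) incubated with compounds and 1 mM 4-methylumbelliferyl-alpha-D-glucopyranoside in pH 5.0 citrate/phosphate buffer, 37 C, 40 min. Stopped at pH 10; 4-MU fluorescence (Ex 365/Em 440 nm); AC50 by Hill fit.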
GLA inh pH 4.5: blocks human alpha-galactosidase A at pH 4.5; purified enzyme, 4-MU-alpha-Gal fluorescence, pH 4.5; activity change, negative = inhibition, % at 105 µM; 230,000 tested, under 10 active; AID 1467;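 note: 0% = full activity with enzyme and -100% = basal without enzyme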
Target sequence (P06280 whole entry, looked up): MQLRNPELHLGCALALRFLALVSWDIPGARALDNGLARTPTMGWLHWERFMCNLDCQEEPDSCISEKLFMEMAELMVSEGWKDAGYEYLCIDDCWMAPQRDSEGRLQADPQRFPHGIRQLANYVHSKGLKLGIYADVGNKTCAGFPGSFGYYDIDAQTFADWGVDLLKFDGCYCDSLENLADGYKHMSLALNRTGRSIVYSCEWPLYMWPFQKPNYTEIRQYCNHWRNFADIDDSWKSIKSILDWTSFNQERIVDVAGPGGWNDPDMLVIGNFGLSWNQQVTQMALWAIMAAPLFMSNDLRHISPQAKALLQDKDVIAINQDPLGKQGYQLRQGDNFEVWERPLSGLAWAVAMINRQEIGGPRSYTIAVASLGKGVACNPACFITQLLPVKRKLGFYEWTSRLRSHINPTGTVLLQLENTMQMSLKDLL
N370S GC mod: inhibitors or activators of N370S glucocerebrosidase for Gaucher disease | P04062 | N370S GC spleen homogenate, 4MU-glucoside fluorescence | Potency, µM (doses to about 59.4 µM), for the others: at the highest dose activity change, negative = inhibition, hits mostly inhibitors | 330,000 compounds, 0.092% hits | AID 2101;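 note: potency is the fitted concentration of half-maximal effect; 0% = full enzyme activity and -100% = no enzyme basal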
GAA glycogen mod: alters human alpha-glucosidase cleavage of glycogen; Potency, µM (highest dose often 76.4 µM), inactives show top-dose activity change, negative = inhibition, usual class: inhibitors; P10253; AID 2100; recombinant GAA, glycogen substrate, Amplex Red glucose oxidase fluorescence; 300,000 compounds, 0.38% hits;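 note: potency is the fitted concentration of half-maximal effect; 0% = full enzyme reaction and -100% = no-enzyme basal signal; the screen sought inhibitors and activators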
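Natural-substrate format: glycogen cleavage by 4 nM human enzyme, glucose read by Amplex Red coupling (Ex 573, Em 610 nm). Normalized to enzyme and no-enzyme controls.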
GAA inhib: inhibitors of human lysosomal alpha-glucosidase | P10253 | purified human GAA, 4-MU-alpha-glucoside fluorescence | Potency, µM (titrated, usually from 76.9 µM), for inactives: top-dose activity change, negative = inhibition, most hits filed as inhibitors | 200,000 compounds, 0.005% hits | AID 1466;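 note: potency is the fitted concentration of half-maximal effect; plate controls were uninhibited enzyme wells for no effect and no-enzyme background for full effect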
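Read-out is 4-methylumbelliferone fluorescence (Ex 365/Em 440 nm) after NaOH/glycine stop at pH 10. Enzyme 4 nM, substrate 400 uM, pH 5.0 citrate buffer, 20 min room temperature; AC50 from Hill-equation concentration-response.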
Starred values were filed as active, the others as inactive; ? = inconclusive; / = not tested or not shown; [ ] = dose if it differs, or a comment. Calls come from the whole dose curve; as a rule, active = well fitted curve in the direction sought with a large enough effect; inconclusive = small, poorly fitted or top-dose-only effect, or another doubt; inactive = no such curve, though single readings can be large; an effect the other way counts as inactive or inconclusive.

SMILES | aGal spleen mod | aGlu spleen mod | GLA inh pH 4.5 | N370S GC mod | GAA glycogen mod | GAA inhib
COc1ccc(C(=O)C2CCCN(Cc3nc4ccccc4nc3C)C2)cc1OC (stereo unspecified) | -8% | 1% | 0 | -10% | 12% | /
CC1C(=O)NN=C1C(=O)N/N=C\C(Br)=C\c1ccccc1 (stereo unspecified) | -10% | -2% | 0 | -7% | 25µM* | 6%
Cc1ccc(-c2nc3ccc(Br)cn3c2Nc2ccc3c(c2)OCO3)o1 | / | / | / | / | -12%[76.3 µM] | /
Oc1ccc(Nc2ccnc3cc(Cl)ccc23)cc1 | 6% | -10% | -12 | ? | 13µM* | /
CCC1CCCCN1CCCNC(=O)c1ccc2c(c1)N(Cc1ccccc1F)C(=O)c1ccccc1S2(=O)=O (stereo unspecified) | / | / | / | / | -17%[76.3 µM] | /
COc1cc(C2NC(=O)NC(C)=C2C(=O)OCc2ccc(C)cc2)cc(OC)c1O (stereo unspecified) | 8% | 10% | 4 | 0% | 9.9µM* | 1%
OC(COC(c1ccc(Cl)cc1)c1ccc(Cl)cc1)CN1CCc2ccccc2C1 (stereo unspecified) | -4% | -1% | -10 | 7.9µM* | 8% | -2%
COC(=O)c1[nH]c2ccc(F)cc2c1NS(=O)(=O)c1ccc(F)c(C)c1 | -3% | -1% | 1 | 14% | -9% | -1%
CC[C@H](C)C(N)C(=O)O (stereo partly specified) | -6% | 6% | / | 0% | / | /
CCC1CCCCC1 | 10% | -10% | / | -8% | / | /
O=C(NC1CCCC1)C(c1ccncc1)N(Cc1cccs1)C(=O)c1csnn1 (stereo unspecified) | -6% | 5% | -4 | 2% | 20µM* | -10%
O=C(NNc1ccc(-c2csnn2)cc1)c1ccccc1C(F)(F)F | 4% | 4% | 0 | 0% | 9.9µM* | 1%
Cc1ccn2c(Nc3ccc(C(C)C)cc3)c(-c3cccnc3)nc2c1 | / | / | / | / | 16µM* | /
COc1ccc(Nc2nc3c([nH]2)c(=O)[nH]c(=O)n3C)cc1 | 3% | -4% | 7 | 2% | 10µM* | -2%
CN(C)c1nc(NC2CCC(NC(=O)c3ccc(F)c(F)c3)CC2)nc2ccccc12 (stereo unspecified) | 1% | -1% | / | -1% | / | /
CC(C)C[C@H](NC(=O)[C@H](CO)NC(=O)CNC(=O)[C@H](CCCCN)NC(=O)[C@H](CCCN=C(N)N)NC(=O)[C@H](C)NC(=O)[C@H](Cc1ccccc1)NC(=O)[C@@H](N)CCCN=C(N)N)C(=O)N[C@@H](CCCN=C(N)N)C(=O)N[C@@H](CCC(N)=O)C(=O)N[C@@H](CCCCN)C(=O)N[C@@H](CC(N)=O)C(=O)N[C@H](C(=O)O)C(C)C | 8% | -1% | / | 0% | / | /
O=C1C2Sc3[nH]c(=O)sc3C(c3ccccc3)C2C(=O)N1c1ccc(Cl)cc1 (stereo unspecified) | 2% | -2% | 3 | 9% | 28µM* | 2%

Screening data: PubChem BioAssay, National Center for Advancing Translational Sciences (NCATS)
